Measured values: PubChem BioAssay AID1063 (University of Pittsburgh Molecular Library Screening Center, 2008)
The whole screen tested about 200,000 compounds, of which about 18,000 (9%) were called active. This is one part of a sample in which actives are shown more often than they occur. Values without a mark were called inactive. Rule as the data show it: active = inhibition above about 50%; inactive = the rest.

test: Leishmania major promastigote growth inhibition, primary screen (AID 1063); details: Leishmania major promastigotes, resazurin fluorescence viability; at 10 µM; hits give high values;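 also: promastigotes grown with compound for 44 hours at 28 °C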

| SMILES | inhibition |
| --- | --- |
| c1ccc2c(c1)CSc1sccc1C2=C1CCNCC1 | 58.3% (active) |
| O=C(C1CC1)N1N=C2CCCCC2C1(O)C(F)(F)F (centres undefined) | -9.92% |
| CCc1ccccc1NC(=O)/C(=C/c1ccccc1)c1ccccc1 | 66% (active) |
| COc1ccc(CNC(=O)CN(Cc2ccc(Cl)cc2)S(C)(=O)=O)cc1 | 57.5% (active) |
| Cc1[nH]c2ccccc2c1CCN(Cc1cccs1)C(=S)NC(C)(C)C | -1.09% |
| CN(C)c1ccc(/C=N/NC(=O)c2ccc(Cn3cc(Br)cn3)o2)cc1 | 3.04% |
| Cc1ccc(C)c(S(=O)(=O)N2CCN(CC(=O)Nc3ccc([N+](=O)[O-])cc3)CC2)c1 | 26.5% |
| Cc1ccc(CC(=O)Nc2cccc(C#N)c2)cc1 | -0.29% |
| O=C(CSc1nnnn1-c1ccc(O)cc1)N1N=C(c2ccc3ccccc3c2)CC1c1ccccc1 (centres undefined) | 99.8% (active) |
| O=C(CCn1ccc([N+](=O)[O-])n1)Nc1nccs1 | 11.6% |
| COc1ccccc1NC(=O)c1cc(Cl)nnc1Cl | 15.6% |
| O=C(N/N=C/c1ccc([N+](=O)[O-])cc1)c1c[nH]c2ccccc12 | 2.8% |
| CCOc1ccc(Br)cc1S(=O)(=O)N1CCC(C(=O)O)CC1 | -5.93% |
| COc1cccc2cc(C(C)N(CCCN3CCOCC3)C(=O)Nc3ccc(Cl)cc3)oc12 (centres undefined) | 48.2% |
| COCC(C)NC(=O)c1ccc(Cl)c(Cl)c1 (centres undefined) | -3.5% |
| O=C(NCCOCc1ccc(Cl)cc1)c1ncn[nH]1 | 24.4% |
| C=CCN(CC=C)C(=O)COC(=O)c1n[nH]c2ccccc12 | 1.59% |
| CCOC(=O)CSc1nnc(-c2ccc([N+](=O)[O-])cc2)o1 | -7% |
| CCCNS(=O)(=O)c1ccc2c(c1)CCCN2C(C)=O | -1.63% |
| COc1ccc(-c2nc(N)sc2C2(O)C(=O)Nc3c(Br)cc(F)cc32)cc1OC (centres undefined) | -2.63% |
| CCc1cc2c(=O)c(-c3nc4ccccc4n3C)c(CCCC(=O)O)oc2cc1OC(=O)C(C)(C)C | -1.6% |
| CCS(=O)(=O)N1Cc2ccccc2CC1C(=O)Nc1nc2ccc(F)cc2s1 (centres undefined) | 19.1% |

| SMILES | inhibition |
| --- | --- |
| CCOC(=O)c1c(NC(=O)CCl)sc(C(=O)N(CC)CC)c1C | 100% (active) |
| C/C(N)=C(/C#N)C(=O)COC(=O)C1CCN(C(=O)c2ccc(Cl)cc2)CC1 | -2.84% |
| CSc1sc(C)cc1C1C(C#N)=C(N)N(c2cccnc2)C2=C1C(=O)CCC2 (centres undefined) | 7.04% |
| COc1ccc(-c2nc3cnccn3c2NC(C)(C)CC(C)(C)C)cc1O | 32.8% |
| CCN(CC)CCNC(=O)c1sc2ncn(CC(=O)Nc3ccc(C)c(Cl)c3)c(=O)c2c1C | 87.1% (active) |
| CCC(O)C1CCN(Cc2cn(-c3ccc(OC)cc3)nc2-c2cccc(F)c2)CC1 (centres undefined) | 30.3% |
| CC1CC(C)CN(CC(=O)N2c3ccccc3CCc3ccccc32)C1 (centres undefined) | 18.5% |
| COc1ccccc1N1CCN(C(=O)CN(Cc2ccc(Cl)cc2)S(C)(=O)=O)CC1 | -0.49% |
| O=C(CCl)N(Cc1cccc([N+](=O)[O-])c1)c1cccc(Cl)c1 | 101% (active) |
| CC1=C(C(N)=O)C(c2sccc2C)n2nnnc2N1 (centres undefined) | -2.53% |
| CCOC(=O)C1(Cc2cccc(OC)c2)CCN(Cc2csc(C(C)=O)c2)CC1 | 92.9% (active) |
| CCCCS(=O)c1snnc1C (centres undefined) | -4.06% |
| Fc1ccc(COc2cccc(-c3n[nH]c(=S)o3)c2)cc1 | -2.62% |
| CCOC(=O)CNC(=O)CSc1ccc2nnc(-c3cccnc3)n2n1 | 4.24% |
| CNC(=O)NC(=O)C(OC(=O)c1cccc(S(=O)(=O)N2CCCCC2)c1)c1ccccc1 (centres undefined) | 63.2% (active) |
| COC(=O)c1cccc(N(C(=O)c2ccco2)C(C(=O)NC2CCCC2)c2ccco2)c1 (centres undefined) | 51.8% (active) |
| COc1cccc2c1OCC(CN1CCN(C3CCCCC3)C(CCO)C1)=C2 (centres undefined) | 11.6% |
| CCOC(=O)N1CCN(Cc2nc(Cc3cccc(C(F)(F)F)c3)no2)CC1 | 4.8% |
| COc1ccc(N2CCN(C(=O)CCSCc3ccccc3F)CC2)cc1 | 3.84% |
| Cc1ccc(NC(=S)NC(=O)c2ccc(-c3ccccc3)cc2)c(C)c1 | -4.31% |
| O=C(N/N=C\c1ccc(Br)cc1)c1ccc(Cn2cccn2)o1 | 1.72% |
| CCn1c(SCC(=O)c2ccc3ccccc3c2)nnc1-c1cccs1 | -1.02% |
